What all share (test): DAPPL (digital affinity profiling via proximity ligation, sequencing); 10 mM Tris-HCl pH 7.5, 50 mM NaCl, 1 mM DTT, 4% glycerol, room temperature, 30 min; GST-TFs on glutathione beads, 16-mer random dsDNA library, 0.1% formaldehyde crosslink after washing; high values mean tight binding
For one assay, the target named is T1, FLI1 (Homo sapiens, UniProt Q01543 1-452).
T1 sequence: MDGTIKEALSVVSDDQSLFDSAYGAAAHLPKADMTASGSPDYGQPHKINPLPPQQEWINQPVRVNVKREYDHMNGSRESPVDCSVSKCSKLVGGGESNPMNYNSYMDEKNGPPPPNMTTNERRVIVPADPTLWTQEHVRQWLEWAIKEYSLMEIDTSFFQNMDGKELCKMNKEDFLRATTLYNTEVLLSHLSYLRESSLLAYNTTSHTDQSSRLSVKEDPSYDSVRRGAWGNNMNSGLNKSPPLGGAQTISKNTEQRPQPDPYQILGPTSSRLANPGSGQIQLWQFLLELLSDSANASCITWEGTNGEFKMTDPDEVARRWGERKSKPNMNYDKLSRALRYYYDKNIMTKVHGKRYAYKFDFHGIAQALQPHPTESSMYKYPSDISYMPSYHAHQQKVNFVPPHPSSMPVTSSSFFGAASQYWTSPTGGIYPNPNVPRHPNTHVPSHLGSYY
The note with it: protein: recombinant; tags: N-terminal GST; dsDNA, one strand shown. The gist of the method:
(§1)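 The binding signal reported is, for every hexamer, its read frequency for a factor over its read frequency for the tag-only sample. Reads came from pools of yeast-expressed, GST-fused human transcription factors on glutathione beads, barcoded with DNA and mixed with that sample, which were incubated with 200 nmole of a random double-stranded 16-mer DNA library in Tris/NaCl/DTT/glycerol buffer at room temperature for 30 min. After washing, the pools were crosslinked with 0.1% formaldehyde, proximity-ligated with BsaI/T4 ligase for 1 h at 37 °C, PCR-amplified and sequenced on an Illumina NextSeq500.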

A further assay has as its target T2, ELK1 (Homo sapiens, UniProt P19419 1-428).
T2 sequence: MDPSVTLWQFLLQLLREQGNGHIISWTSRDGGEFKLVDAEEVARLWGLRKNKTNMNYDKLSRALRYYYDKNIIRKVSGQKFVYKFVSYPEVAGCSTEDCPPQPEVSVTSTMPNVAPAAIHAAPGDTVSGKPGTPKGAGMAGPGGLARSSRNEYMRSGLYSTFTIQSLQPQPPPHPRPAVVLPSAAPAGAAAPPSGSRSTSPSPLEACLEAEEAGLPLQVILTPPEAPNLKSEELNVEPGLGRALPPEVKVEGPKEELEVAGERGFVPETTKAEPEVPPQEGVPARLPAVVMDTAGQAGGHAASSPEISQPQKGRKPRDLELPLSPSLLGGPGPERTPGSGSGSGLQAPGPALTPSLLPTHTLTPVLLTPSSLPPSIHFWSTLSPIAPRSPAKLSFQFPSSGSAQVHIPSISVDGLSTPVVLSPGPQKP
The settings on record: protein: recombinant; tags: N-terminal GST; dsDNA, one strand shown. The gist of the method: as §1

The next assay deals with T3, GABPA (Homo sapiens, UniProt Q06546 1-454).
T3 sequence: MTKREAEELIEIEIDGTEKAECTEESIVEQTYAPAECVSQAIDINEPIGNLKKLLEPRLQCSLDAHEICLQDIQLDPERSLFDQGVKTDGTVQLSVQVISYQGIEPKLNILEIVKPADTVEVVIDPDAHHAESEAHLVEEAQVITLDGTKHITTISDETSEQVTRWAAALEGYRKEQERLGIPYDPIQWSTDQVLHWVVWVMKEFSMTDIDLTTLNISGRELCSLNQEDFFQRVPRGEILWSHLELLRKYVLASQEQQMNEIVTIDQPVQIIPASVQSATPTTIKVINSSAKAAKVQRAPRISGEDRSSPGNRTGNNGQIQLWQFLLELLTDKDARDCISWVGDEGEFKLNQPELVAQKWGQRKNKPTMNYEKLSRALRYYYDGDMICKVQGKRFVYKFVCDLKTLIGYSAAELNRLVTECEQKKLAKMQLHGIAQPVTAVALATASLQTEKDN
The settings on record: protein: recombinant; tags: N-terminal GST; dsDNA, one strand shown. An outline of the steps:
as §1

A further assay concerns the target T4, ERG (Homo sapiens, UniProt P11308 1-479).
T4 sequence: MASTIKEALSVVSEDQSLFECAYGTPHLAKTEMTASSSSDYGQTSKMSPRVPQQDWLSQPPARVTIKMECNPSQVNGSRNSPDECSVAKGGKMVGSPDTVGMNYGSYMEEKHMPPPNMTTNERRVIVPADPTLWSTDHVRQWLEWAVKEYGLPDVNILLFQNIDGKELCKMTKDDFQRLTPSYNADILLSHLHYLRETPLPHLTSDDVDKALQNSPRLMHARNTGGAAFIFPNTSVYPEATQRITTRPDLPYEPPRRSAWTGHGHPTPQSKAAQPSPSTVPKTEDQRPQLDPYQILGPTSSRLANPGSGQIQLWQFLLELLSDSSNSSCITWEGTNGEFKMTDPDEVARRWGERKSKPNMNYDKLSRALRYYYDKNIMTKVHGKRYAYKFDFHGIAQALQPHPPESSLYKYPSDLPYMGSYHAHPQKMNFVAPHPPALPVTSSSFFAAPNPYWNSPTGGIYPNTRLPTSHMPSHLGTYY
The settings on record: protein: recombinant; tags: N-terminal GST; dsDNA, one strand shown. An outline of the steps: as §1

The next assay deals with ELF1 (Homo sapiens, UniProt P32519 1-619). The note with it: protein: recombinant; tags: N-terminal GST; dsDNA, one strand shown. An outline of the steps: as §1
A further assay addresses T5, EHF (Homo sapiens, UniProt Q9NZC4 1-300).
T5 sequence: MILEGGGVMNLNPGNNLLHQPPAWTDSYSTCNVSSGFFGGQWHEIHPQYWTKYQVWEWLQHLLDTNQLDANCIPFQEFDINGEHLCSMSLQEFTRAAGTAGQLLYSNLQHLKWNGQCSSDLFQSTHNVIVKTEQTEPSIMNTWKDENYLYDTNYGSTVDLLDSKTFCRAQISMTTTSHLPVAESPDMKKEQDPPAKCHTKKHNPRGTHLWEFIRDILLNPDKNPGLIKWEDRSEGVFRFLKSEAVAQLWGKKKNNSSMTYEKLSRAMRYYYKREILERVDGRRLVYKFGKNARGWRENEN
The settings on record: protein: recombinant; tags: N-terminal GST; dsDNA, one strand shown. An outline of the steps:
as §1

The target of another assay is SPI1 (Homo sapiens, UniProt P17947 1-270). The note with it: protein: recombinant; tags: N-terminal GST; dsDNA, one strand shown. The gist of the method:
as §1

The target of a further assay is SPIB (Homo sapiens, UniProt Q01892 1-262). The note with it: protein: recombinant; tags: N-terminal GST; dsDNA, one strand shown. The gist of the method:
as §1

Another assay addresses T6, ELK3 (Homo sapiens, UniProt P41970 1-407).
T6 sequence: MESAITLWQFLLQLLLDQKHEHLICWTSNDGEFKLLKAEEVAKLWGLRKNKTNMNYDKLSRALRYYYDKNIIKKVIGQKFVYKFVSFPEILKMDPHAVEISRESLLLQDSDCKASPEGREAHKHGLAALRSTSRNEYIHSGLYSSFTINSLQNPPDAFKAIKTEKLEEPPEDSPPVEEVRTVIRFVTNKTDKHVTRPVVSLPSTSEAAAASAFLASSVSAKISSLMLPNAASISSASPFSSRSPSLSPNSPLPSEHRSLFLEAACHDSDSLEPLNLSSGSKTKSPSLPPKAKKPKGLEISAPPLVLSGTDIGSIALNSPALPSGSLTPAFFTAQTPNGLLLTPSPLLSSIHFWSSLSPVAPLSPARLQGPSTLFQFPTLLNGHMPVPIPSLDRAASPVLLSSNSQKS
The settings on record: protein: recombinant; tags: N-terminal GST; dsDNA, one strand shown. The gist of the method:
as §1

A further assay has as its target T7, FEV (Homo sapiens, UniProt Q99581 1-238).
T7 sequence: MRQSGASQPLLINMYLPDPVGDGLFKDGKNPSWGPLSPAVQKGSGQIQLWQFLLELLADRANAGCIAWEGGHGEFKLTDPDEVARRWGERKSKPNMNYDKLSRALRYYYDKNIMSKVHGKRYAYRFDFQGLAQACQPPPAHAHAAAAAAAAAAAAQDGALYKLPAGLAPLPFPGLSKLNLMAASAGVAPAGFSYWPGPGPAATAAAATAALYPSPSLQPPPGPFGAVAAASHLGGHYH
The note with it: protein: recombinant; tags: N-terminal GST; dsDNA, one strand shown. An outline of the steps: as §1

The target of a further assay is ETV5 (Homo sapiens, UniProt P41161 1-510). The note with it: protein: recombinant; tags: N-terminal GST; dsDNA, one strand shown. The gist of the method:
as §1

The next assay deals with HSF1 (Homo sapiens, UniProt Q00613 1-529). The settings on record: protein: recombinant; tags: N-terminal GST; chain copies: 3; dsDNA, one strand shown. An outline of the steps: as §1
The target of another assay is T8, SPIC (Homo sapiens, UniProt Q8N5J4 1-248).
T8 sequence: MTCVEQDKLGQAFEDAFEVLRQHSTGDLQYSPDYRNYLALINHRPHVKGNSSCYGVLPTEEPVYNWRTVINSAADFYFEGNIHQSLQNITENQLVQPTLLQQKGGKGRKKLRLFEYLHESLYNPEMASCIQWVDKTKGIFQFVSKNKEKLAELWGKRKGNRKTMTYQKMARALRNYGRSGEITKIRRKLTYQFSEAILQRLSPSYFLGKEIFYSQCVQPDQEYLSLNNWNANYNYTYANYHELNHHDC
The settings on record: protein: recombinant; tags: N-terminal GST; dsDNA, one strand shown. The gist of the method: as §1

In a further assay the target is ELF4 (Homo sapiens, UniProt Q99607 1-663). The note with it: protein: recombinant; tags: N-terminal GST; dsDNA, one strand shown. The gist of the method: as §1
For the next assay, the target named is T9, ELK4 (Homo sapiens, UniProt P28324-2 1-405).
T9 sequence: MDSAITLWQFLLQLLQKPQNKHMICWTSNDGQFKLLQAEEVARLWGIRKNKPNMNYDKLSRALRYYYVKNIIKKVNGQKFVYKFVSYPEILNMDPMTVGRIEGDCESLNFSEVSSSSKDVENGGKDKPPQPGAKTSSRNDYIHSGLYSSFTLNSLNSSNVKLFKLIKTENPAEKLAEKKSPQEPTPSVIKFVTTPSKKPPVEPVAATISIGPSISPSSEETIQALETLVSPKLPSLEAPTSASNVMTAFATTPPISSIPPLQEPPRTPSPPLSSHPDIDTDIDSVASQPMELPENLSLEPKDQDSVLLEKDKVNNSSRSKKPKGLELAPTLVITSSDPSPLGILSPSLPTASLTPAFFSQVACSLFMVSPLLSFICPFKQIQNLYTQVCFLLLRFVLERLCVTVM
The settings on record: protein: recombinant; tags: N-terminal GST; dsDNA, one strand shown. The gist of the method:
as §1

A further assay has as its target T10, ELF3 (Homo sapiens, UniProt P78545 1-371).
T10 sequence: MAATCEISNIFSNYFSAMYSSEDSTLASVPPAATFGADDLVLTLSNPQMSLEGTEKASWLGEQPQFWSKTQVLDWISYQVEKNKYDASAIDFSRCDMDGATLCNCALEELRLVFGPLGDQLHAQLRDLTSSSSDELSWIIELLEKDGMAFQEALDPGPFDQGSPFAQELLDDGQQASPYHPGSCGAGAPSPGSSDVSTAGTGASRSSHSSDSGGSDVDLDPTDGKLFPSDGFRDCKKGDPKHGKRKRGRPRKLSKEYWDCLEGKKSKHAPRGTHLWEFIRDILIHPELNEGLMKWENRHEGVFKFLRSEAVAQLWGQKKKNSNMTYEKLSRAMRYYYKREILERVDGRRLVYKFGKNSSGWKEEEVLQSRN
The settings on record: protein: recombinant; tags: N-terminal GST; dsDNA, one strand shown. The gist of the method: as §1

The target in another assay is CRX (Homo sapiens, UniProt O43186 1-299). The settings on record: protein: recombinant; tags: N-terminal GST; dsDNA, one strand shown. The gist of the method:
as §1

In a further assay the target is ETV1 (Homo sapiens, UniProt P50549 1-477). The note with it: protein: recombinant; tags: N-terminal GST; dsDNA, one strand shown. An outline of the steps:
as §1

ELF1, sequence (P32519 whole entry): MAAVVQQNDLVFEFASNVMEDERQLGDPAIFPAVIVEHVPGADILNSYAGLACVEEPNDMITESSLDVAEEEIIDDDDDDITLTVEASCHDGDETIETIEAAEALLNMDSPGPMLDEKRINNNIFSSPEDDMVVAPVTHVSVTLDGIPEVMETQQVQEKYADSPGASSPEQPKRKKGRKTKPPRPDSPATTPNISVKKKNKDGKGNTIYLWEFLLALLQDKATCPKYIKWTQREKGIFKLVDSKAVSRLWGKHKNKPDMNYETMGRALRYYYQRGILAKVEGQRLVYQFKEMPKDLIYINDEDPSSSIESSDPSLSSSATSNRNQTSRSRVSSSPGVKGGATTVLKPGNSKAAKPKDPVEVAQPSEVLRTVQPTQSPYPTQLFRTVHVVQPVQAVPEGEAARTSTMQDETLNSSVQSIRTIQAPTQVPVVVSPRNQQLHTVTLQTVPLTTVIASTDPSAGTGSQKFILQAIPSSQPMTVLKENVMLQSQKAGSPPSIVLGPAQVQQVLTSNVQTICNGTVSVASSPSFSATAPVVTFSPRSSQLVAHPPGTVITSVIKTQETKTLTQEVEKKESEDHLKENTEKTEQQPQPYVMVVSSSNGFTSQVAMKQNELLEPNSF
ELF4, sequence (Q99607 whole entry): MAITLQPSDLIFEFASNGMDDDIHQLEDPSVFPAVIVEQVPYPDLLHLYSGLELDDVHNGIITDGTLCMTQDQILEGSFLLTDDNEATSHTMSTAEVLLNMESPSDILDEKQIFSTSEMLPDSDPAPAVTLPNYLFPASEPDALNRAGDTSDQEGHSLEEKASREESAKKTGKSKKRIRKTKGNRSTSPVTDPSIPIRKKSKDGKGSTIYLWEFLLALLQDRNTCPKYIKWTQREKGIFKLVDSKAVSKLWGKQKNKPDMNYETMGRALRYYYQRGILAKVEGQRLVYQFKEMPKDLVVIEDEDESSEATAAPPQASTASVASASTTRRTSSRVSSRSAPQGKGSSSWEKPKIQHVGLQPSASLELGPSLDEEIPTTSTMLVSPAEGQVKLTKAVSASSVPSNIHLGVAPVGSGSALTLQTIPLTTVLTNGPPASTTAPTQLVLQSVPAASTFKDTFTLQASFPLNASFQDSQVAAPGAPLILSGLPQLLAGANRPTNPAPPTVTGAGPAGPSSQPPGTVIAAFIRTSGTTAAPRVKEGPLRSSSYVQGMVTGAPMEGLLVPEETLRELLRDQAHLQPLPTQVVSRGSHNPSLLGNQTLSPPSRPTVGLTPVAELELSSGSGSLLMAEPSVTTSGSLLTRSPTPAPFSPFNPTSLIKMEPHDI
ETV1, sequence (P50549 whole entry): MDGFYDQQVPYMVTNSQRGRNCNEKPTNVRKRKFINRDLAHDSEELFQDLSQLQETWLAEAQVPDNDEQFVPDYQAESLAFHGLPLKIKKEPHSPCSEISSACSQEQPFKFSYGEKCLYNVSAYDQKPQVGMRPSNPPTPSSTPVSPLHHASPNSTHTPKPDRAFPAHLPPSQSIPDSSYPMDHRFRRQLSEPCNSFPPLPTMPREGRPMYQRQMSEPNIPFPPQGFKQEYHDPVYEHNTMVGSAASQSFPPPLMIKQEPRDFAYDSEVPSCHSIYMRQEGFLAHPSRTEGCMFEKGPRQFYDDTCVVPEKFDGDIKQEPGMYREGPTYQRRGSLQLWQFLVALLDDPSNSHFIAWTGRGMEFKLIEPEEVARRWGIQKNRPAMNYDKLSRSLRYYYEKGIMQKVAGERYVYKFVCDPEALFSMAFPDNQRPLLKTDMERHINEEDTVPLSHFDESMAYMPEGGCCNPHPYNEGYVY
HSF1, sequence (Q00613 whole entry): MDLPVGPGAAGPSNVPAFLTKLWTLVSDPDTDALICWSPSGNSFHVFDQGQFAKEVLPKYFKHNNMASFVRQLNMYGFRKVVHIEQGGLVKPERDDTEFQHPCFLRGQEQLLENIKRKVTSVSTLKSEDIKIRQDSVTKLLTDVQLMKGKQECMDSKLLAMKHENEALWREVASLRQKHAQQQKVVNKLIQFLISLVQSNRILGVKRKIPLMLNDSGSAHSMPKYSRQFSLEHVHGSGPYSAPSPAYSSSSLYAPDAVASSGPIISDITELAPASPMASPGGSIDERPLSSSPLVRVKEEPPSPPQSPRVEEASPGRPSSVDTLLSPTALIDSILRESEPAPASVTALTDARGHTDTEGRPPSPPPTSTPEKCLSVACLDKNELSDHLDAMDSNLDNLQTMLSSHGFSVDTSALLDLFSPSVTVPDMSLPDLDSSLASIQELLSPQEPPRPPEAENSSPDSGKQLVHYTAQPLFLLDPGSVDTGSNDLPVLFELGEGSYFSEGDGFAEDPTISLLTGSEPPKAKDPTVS
SPIB, sequence (Q01892 whole entry): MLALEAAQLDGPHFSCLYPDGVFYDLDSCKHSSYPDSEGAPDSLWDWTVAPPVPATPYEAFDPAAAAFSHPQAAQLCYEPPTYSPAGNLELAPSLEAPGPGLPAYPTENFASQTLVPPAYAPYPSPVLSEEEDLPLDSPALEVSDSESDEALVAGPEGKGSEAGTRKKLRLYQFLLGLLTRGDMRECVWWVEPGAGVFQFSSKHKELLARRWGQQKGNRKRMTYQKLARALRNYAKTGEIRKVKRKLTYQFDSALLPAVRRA
ETV5, sequence (P41161 whole entry): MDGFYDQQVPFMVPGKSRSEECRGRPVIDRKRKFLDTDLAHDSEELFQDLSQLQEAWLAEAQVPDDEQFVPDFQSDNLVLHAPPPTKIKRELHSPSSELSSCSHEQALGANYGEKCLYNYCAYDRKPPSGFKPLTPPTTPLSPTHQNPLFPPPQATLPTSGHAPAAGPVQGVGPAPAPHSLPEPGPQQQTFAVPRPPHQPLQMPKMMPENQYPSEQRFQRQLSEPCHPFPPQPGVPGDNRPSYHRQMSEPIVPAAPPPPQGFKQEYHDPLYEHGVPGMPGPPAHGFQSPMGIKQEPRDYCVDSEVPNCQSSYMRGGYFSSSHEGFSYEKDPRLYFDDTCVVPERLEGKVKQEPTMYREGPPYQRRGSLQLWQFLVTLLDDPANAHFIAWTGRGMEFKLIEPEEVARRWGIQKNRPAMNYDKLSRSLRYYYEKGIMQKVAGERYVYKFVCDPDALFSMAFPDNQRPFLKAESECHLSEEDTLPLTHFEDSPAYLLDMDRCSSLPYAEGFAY
CRX, sequence (O43186 whole entry): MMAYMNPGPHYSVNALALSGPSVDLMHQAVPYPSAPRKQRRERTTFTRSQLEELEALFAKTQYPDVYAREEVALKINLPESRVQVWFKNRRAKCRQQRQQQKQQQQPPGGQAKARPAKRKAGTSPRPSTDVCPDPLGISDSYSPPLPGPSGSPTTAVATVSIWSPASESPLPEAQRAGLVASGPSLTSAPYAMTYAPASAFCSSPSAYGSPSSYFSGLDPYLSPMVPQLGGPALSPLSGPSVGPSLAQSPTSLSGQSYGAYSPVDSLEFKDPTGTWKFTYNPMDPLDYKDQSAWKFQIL

On to ACTAAG, for which the binding signal with FLI1 was 1.04 fold enrichment (6-mer frequency, TF over GST control); with ELK1, 1.08 fold enrichment (6-mer frequency, TF over GST control); with GABPA, 1.11 fold enrichment (6-mer frequency, TF over GST control); with ERG, 1.02 fold enrichment (6-mer frequency, TF over GST control); with ELF1 it was 1.04 fold enrichment (6-mer frequency, TF over GST control); with EHF, 1.15 fold enrichment (6-mer frequency, TF over GST control). In addition, the binding signal is 1.12 fold enrichment (6-mer frequency, TF over GST control) with SPI1; 1.14 fold enrichment (6-mer frequency, TF over GST control) with SPIB; 1.07 fold enrichment (6-mer frequency, TF over GST control) in the assay with ELK3; 1.02 fold enrichment (6-mer frequency, TF over GST control) in the assay with FEV; 1.04 fold enrichment (6-mer frequency, TF over GST control) with ETV5; 1.32 fold enrichment (6-mer frequency, TF over GST control) with HSF1. Besides, the binding signal in the assay with SPIC was 1.19 fold enrichment (6-mer frequency, TF over GST control); with ELF4, 1.1 fold enrichment (6-mer frequency, TF over GST control); with ELK4, 1.02 fold enrichment (6-mer frequency, TF over GST control); with ELF3 it was 1.11 fold enrichment (6-mer frequency, TF over GST control); with CRX, 1.76 fold enrichment (6-mer frequency, TF over GST control); with ETV1, 1.15 fold enrichment (6-mer frequency, TF over GST control).

The values are drawn from article PMC7862700, “An all-to-all approach to the identification of sequence-specific readers for epigenetic DNA modifications on cytosine”.
